# Several values for one entry are separate records, joined by “and”; a condition that tells them apart may be missing. Equal entries are not always repeated. Screen size: about 5,500 compounds; about 2,000 (36%) were called active. About 18% were inconclusive and are not listed. Cut-off read from the data, not from the text of the source: active = normalized growth mostly below about 0.91 (no sharp cut-off); inconclusive = no clear call, values can overlap the other calls; inactive = mostly above about 0.92. This is one part of the list.
# Assay: chemical genetic growth profiling, strain panel (AID 1159580);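 note: tested at 20 µM; growth read once vehicle control cultures reached saturation at 30 °C; 1 = growth at the plate median or of vehicle wells; lower values mean less growth of the strain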
# Conditions: growth OD
compound,measurement,setting,value
COc1cc(OC)c2c(=O)cc(-c3ccccc3)oc2c1,normalized growth,"S. cerevisiae deletion strains, locus YAL013W, strain DEP1, stronger effect = lower value",0.912 (inactive)
same,normalized growth,"S. cerevisiae deletion strains, locus YBR021W, strain FUR4, stronger effect = lower value",0.978 (inactive)
same,normalized growth,"S. cerevisiae deletion strains, locus YBR229C, strain ROT2, stronger effect = lower value",0.949 (inactive)
same,normalized growth,"S. cerevisiae deletion strains, locus YCL029C, strain bik1, stronger effect = lower value",0.957 (inactive)
same,normalized growth,"S. cerevisiae deletion strains, locus YDL035C, strain GPR1, stronger effect = lower value",0.864 (inactive)
same,normalized growth,"S. cerevisiae deletion strains, locus YDL074C, strain BRE1, stronger effect = lower value",0.764 (active)
same,normalized growth,"S. cerevisiae deletion strains, locus YDL101C, strain DUN1, stronger effect = lower value",0.925 (inactive)
same,normalized growth,"S. cerevisiae deletion strains, locus YDL134C, strain PPH21, stronger effect = lower value",0.886 (active)
same,normalized growth,"S. cerevisiae deletion strains, locus YDL185W, strain tfp1, stronger effect = lower value",0.951 (inactive)
same,normalized growth,"S. cerevisiae deletion strains, locus YDL192W, strain arf1, stronger effect = lower value",0.914 (active)
same,normalized growth,"S. cerevisiae deletion strains, locus YDR101C, strain arx1, stronger effect = lower value",0.936 (inactive)
same,normalized growth,"S. cerevisiae deletion strains, locus YDR150W, strain NUM1, stronger effect = lower value",0.949 (inactive)
same,normalized growth,"S. cerevisiae deletion strains, locus YDR162C, strain NBP2, stronger effect = lower value",0.752 (active)
same,normalized growth,"S. cerevisiae deletion strains, locus YDR318W, strain mcm21, stronger effect = lower value",0.868 (active)
same,normalized growth,"S. cerevisiae deletion strains, locus YDR388W, stronger effect = lower value",0.951 (inactive)
same,normalized growth,"S. cerevisiae deletion strains, locus YDR502C, strain sam2, stronger effect = lower value",0.907 (active)
same,normalized growth,"S. cerevisiae deletion strains, locus YEL061C, strain CIN8, stronger effect = lower value",0.941 (inactive)
same,normalized growth,"S. cerevisiae deletion strains, locus YER110C, stronger effect = lower value",0.914 (inactive)
same,normalized growth,"S. cerevisiae deletion strains, locus YER155C, strain BEM2, stronger effect = lower value",0.951 (inactive)
same,normalized growth,"S. cerevisiae deletion strains, locus YER167W, strain BCK2, stronger effect = lower value",0.899 (active)
same,normalized growth,"S. cerevisiae deletion strains, locus YGL078C, strain dbp3, stronger effect = lower value",0.961 (inactive)
same,normalized growth,"S. cerevisiae deletion strains, locus YGL086W, strain mad1, stronger effect = lower value",0.924 (active)
same,normalized growth,"S. cerevisiae deletion strains, locus YGL248W, strain PDE1, stronger effect = lower value",0.866 (active)
same,normalized growth,"S. cerevisiae deletion strains, locus YGR078C, strain PAC10, stronger effect = lower value",0.805 (active)
same,normalized growth,"S. cerevisiae deletion strains, locus YGR135W, strain pre9, stronger effect = lower value",0.819 (active)
same,normalized growth,"S. cerevisiae deletion strains, locus YGR229C, strain SMI1, stronger effect = lower value",0.664 (active)
same,normalized growth,"S. cerevisiae deletion strains, locus YGR252W, strain gcn5, stronger effect = lower value",0.793 (inactive)
same,normalized growth,"S. cerevisiae deletion strains, locus YHR030C, strain SLT2, stronger effect = lower value",0.718 (active) and 0.911 (inactive)
same,normalized growth,"S. cerevisiae deletion strains, locus YHR079C, strain IRE1 (second series), stronger effect = lower value",0.895 (active)
same,normalized growth,"S. cerevisiae deletion strains, locus YHR079C, strain IRE1, stronger effect = lower value",0.925 (inactive)
same,normalized growth,"S. cerevisiae deletion strains, locus YHR094C, strain hxt1, stronger effect = lower value",0.96 (inactive)
same,normalized growth,"S. cerevisiae deletion strains, locus YHR129C, strain ARP1, stronger effect = lower value",0.934 (inactive)
same,normalized growth,"S. cerevisiae deletion strains, locus YHR200W, strain rpn10, stronger effect = lower value",0.929 (inactive)
same,normalized growth,"S. cerevisiae deletion strains, locus YIL066C, strain RNR3, stronger effect = lower value",0.912 (inactive)
same,normalized growth,"S. cerevisiae deletion strains, locus YIL073C, strain SPO22, stronger effect = lower value",0.844 (inactive)
same,normalized growth,"S. cerevisiae deletion strains, locus YIL125W, strain kgd1, stronger effect = lower value",0.975 (inactive)
same,normalized growth,"S. cerevisiae deletion strains, locus YIR030C, strain dcg1, stronger effect = lower value",0.95 (inactive)
same,normalized growth,"S. cerevisiae deletion strains, locus YJL095W, strain BCK1, stronger effect = lower value",0.51 (active) and 0.918 (inactive)
same,normalized growth,"S. cerevisiae deletion strains, locus YJL134W, strain LCB3, stronger effect = lower value",0.948 (inactive)
same,normalized growth,"S. cerevisiae deletion strains, locus YJL168C, strain set2, stronger effect = lower value",0.944 (inactive)
same,normalized growth,"S. cerevisiae deletion strains, locus YJL187C, strain SWE1 (second series), stronger effect = lower value",0.879 (inactive)
same,normalized growth,"S. cerevisiae deletion strains, locus YJR043C, strain POL32, stronger effect = lower value",0.894 (inactive)
same,normalized growth,"S. cerevisiae deletion strains, locus YJR066W, strain TOR1, stronger effect = lower value",0.872 (inactive)
same,normalized growth,"S. cerevisiae deletion strains, locus YJR075W, strain HOC1, stronger effect = lower value",0.884 (inactive)
same,normalized growth,"S. cerevisiae deletion strains, locus YKL009W, strain mrt4, stronger effect = lower value",0.906 (inactive)
same,normalized growth,"S. cerevisiae deletion strains, locus YKL068W, stronger effect = lower value",0.967 (inactive)
same,normalized growth,"S. cerevisiae deletion strains, locus YKL085W, strain MDH1 (second series), stronger effect = lower value",0.963 (inactive)
same,normalized growth,"S. cerevisiae deletion strains, locus YKL085W, strain MDH1, stronger effect = lower value",0.963 (inactive)
same,normalized growth,"S. cerevisiae deletion strains, locus YKL190W, strain CNB1, stronger effect = lower value",0.948 (inactive)
same,normalized growth,"S. cerevisiae deletion strains, locus YKR001C, strain vps1, stronger effect = lower value",0.839 (active)
same,normalized growth,"S. cerevisiae deletion strains, locus YLR039C, strain RIC1, stronger effect = lower value",0.644 (active)
same,normalized growth,"S. cerevisiae deletion strains, locus YLR058C, strain SHM2, stronger effect = lower value",0.913 (inactive)
same,normalized growth,"S. cerevisiae deletion strains, locus YLR102C, strain apc9, stronger effect = lower value",0.958 (inactive)
same,normalized growth,"S. cerevisiae deletion strains, locus YLR113W, strain HOG1, stronger effect = lower value",0.952 (inactive)
same,normalized growth,"S. cerevisiae deletion strains, locus YLR262C, strain YPT6, stronger effect = lower value",0.652 (inactive)
same,normalized growth,"S. cerevisiae deletion strains, locus YLR268W, strain sec22, stronger effect = lower value",0.877 (active)
same,normalized growth,"S. cerevisiae deletion strains, locus YLR330W, strain CHS5, stronger effect = lower value",0.929 (inactive)
same,normalized growth,"S. cerevisiae deletion strains, locus YLR342W, strain FKS1 (second series), stronger effect = lower value",0.71 (active)
same,normalized growth,"S. cerevisiae deletion strains, locus YLR371W, strain rom2, stronger effect = lower value",0.959 (inactive)
same,normalized growth,"S. cerevisiae deletion strains, locus YLR418C, strain cdc73, stronger effect = lower value",0.685 (active)
same,normalized growth,"S. cerevisiae deletion strains, locus YML016C, strain PPZ1, stronger effect = lower value",0.929 (inactive)
same,normalized growth,"S. cerevisiae deletion strains, locus YML032C, strain rad52, stronger effect = lower value",0.757 (active)
same,normalized growth,"S. cerevisiae deletion strains, locus YML124C, strain tub3, stronger effect = lower value",0.952 (inactive)
same,normalized growth,"S. cerevisiae deletion strains, locus YMR078C, strain ctf18, stronger effect = lower value",0.912 (inactive)
same,normalized growth,"S. cerevisiae deletion strains, locus YMR223W, strain ubp8, stronger effect = lower value",0.875 (active)
same,normalized growth,"S. cerevisiae deletion strains, locus YMR263W, strain SAP30, stronger effect = lower value",0.871 (active)
same,normalized growth,"S. cerevisiae deletion strains, locus YMR307W, strain GAS1, stronger effect = lower value",0.625 (inactive)
same,normalized growth,"S. cerevisiae deletion strains, locus YNL067W, strain RPL9B, stronger effect = lower value",0.889 (inactive)
same,normalized growth,"S. cerevisiae deletion strains, locus YNL128W, strain TEP1, stronger effect = lower value",0.939 (inactive)
same,normalized growth,"S. cerevisiae deletion strains, locus YNL153C, strain GIM3, stronger effect = lower value",0.924 (inactive)
same,normalized growth,"S. cerevisiae deletion strains, locus YNL183C, strain NPR1, stronger effect = lower value",0.88 (inactive)
same,normalized growth,"S. cerevisiae deletion strains, locus YNL233W, strain BNI4, stronger effect = lower value",0.846 (active)
same,normalized growth,"S. cerevisiae deletion strains, locus YNL250W, strain rad50, stronger effect = lower value",0.923 (inactive)
same,normalized growth,"S. cerevisiae deletion strains, locus YNL271C, strain bni1, stronger effect = lower value",0.943 (inactive)
same,normalized growth,"S. cerevisiae deletion strains, locus YNL298W, strain CLA4, stronger effect = lower value",0.941 (inactive)
same,normalized growth,"S. cerevisiae deletion strains, locus YNL307C, strain MCK1, stronger effect = lower value",0.533 (active)
same,normalized growth,"S. cerevisiae deletion strains, locus YNL322C, strain KRE1, stronger effect = lower value",0.946 (inactive)
same,normalized growth,"S. cerevisiae deletion strains, locus YNR052C, strain pop2, stronger effect = lower value",0.902 (active)
same,normalized growth,"S. cerevisiae deletion strains, locus YOL006C, strain TOP1, stronger effect = lower value",0.472 (active)
same,normalized growth,"S. cerevisiae deletion strains, locus YOL012C, strain htz1",0.858 (inactive)
same,normalized growth,"S. cerevisiae deletion strains, locus YOL147C, strain pex11, stronger effect = lower value",0.944 (inactive)
same,normalized growth,"S. cerevisiae deletion strains, locus YOR061W, strain CKA2, stronger effect = lower value",0.941 (inactive)
same,normalized growth,"S. cerevisiae deletion strains, locus YOR069W, strain VPS5, stronger effect = lower value",0.95 (inactive)
same,normalized growth,"S. cerevisiae deletion strains, locus YOR136W, strain idh2, stronger effect = lower value",0.965 (inactive)
same,normalized growth,"S. cerevisiae deletion strains, locus YOR144C, strain elg1, stronger effect = lower value",0.949 (inactive)
same,normalized growth,"S. cerevisiae deletion strains, locus YOR184W, strain ser1, stronger effect = lower value",0.792 (active)
same,normalized growth,"S. cerevisiae deletion strains, locus YOR231W, strain MKK1, stronger effect = lower value",0.925 (inactive)
same,normalized growth,"S. cerevisiae deletion strains, locus YOR316C, strain cot1, stronger effect = lower value",0.943 (inactive)
same,normalized growth,"S. cerevisiae deletion strains, locus YPL055C, strain LGE1, stronger effect = lower value",0.83 (inactive)
same,normalized growth,"S. cerevisiae deletion strains, locus YPL241C, strain CIN2, stronger effect = lower value",0.946 (inactive)
same,normalized growth,"S. cerevisiae deletion strains, locus YPL256C, strain CLN2, stronger effect = lower value",0.911 (inactive)
same,normalized growth,"S. cerevisiae deletion strains, locus YPR119W, strain clb2, stronger effect = lower value",0.945 (inactive)
same,normalized growth,"S. cerevisiae deletion strains, locus YPR141C, strain kar3, stronger effect = lower value",0.967 (inactive)
same,normalized growth,"S. cerevisiae deletion strains, locus YPR163C, strain tif3, stronger effect = lower value",0.785 (active)
same,normalized growth,"S. cerevisiae deletion strains, locus YPR167C, strain met16, stronger effect = lower value",0.951 (inactive)
same,normalized growth,"S. cerevisiae deletion strains, strain wtn01, stronger effect = lower value",0.868 (active)
same,normalized growth,"S. cerevisiae strains, strain wild type, stronger effect = lower value",0.905 (inactive)
